An excerpt weighted towards active compounds, which were near 8.7% of everything screened.
hDAT+cocaine – human DAT dopamine uptake with cocaine, either direction | Q01959 | LLC-PK1 hDAT cells, [14C]-dopamine uptake with cocaine IC80; actives deviate in either direction | B-score at 10 µM | 110,000 tested, 1.3% active | AID 449768;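 active = Z score or B-score, a plate-position-corrected score, falls beyond the plate's 99.7% confidence bounds, in either direction; inactive = both scores lie inside the 99.7% bounds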;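 note: scored against the spread of the other compound wells on the same plate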
PostGolgi yeast – growth inhibition of a yeast mutant, post-Golgi transport screen; inhibition, % at 10 µM; 98,000 tested, 0.9% active; post-Golgi transport phenotypic cell assay; AID 739;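 note: yeast cells grown in 1536-well plates; yeast grown about 18 h at 30C before absorbance read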
PostGolgi ctrl – inhibits growth of the yeast control strain. efflux-deficient yeast background strain, growth absorbance A615, 16 h. inhibition, % at 10 µM. 98,000 tested, 5% active
TNAP act mid DEA – activates human TNAP at intermediate phosphate acceptor concentration | P05186 | purified TNAP, CDP-star luminescence, 100 mM DEA, 30 min; active compounds read high; scale: 0 levamisole-inhibited, 1 vehicle-only enzyme | activation factor at 20 µM | 64,000 tested, under 10 active | AID 813;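 active = activation factor of at least 2 at 20 µM, relative to controls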
Cav3 T inh – inhibitors of human Cav3.2 T-type calcium channel. 100,000 tested, 4% active. AID 449739. B-score at 10 µM. Cav3.2-expressing cells, Fluo-4 calcium fluorescence FDSS; active compounds read low;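 active = single-dose well whose peak fluorescence ratio is a statistical outlier from its plate by either plate-standardised score or position-corrected B-score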
Smad3 inh – blocks human Smad3 binding to FoxH1 peptide | TR-FRET Smad3/Dy647-FoxH1 peptide binding, europium anti-His | inhibition, % at 25 µM | AID 630 | 88,000 tested, 0.29% active | P84022;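 active = compounds that reduce the energy-transfer binding signal between the protein and its labelled peptide by more than half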;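 note: 0% = Smad3 plus labelled peptide maximal FRET and 100% = peptide-only background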
Target sequence (P84022 whole entry, looked up): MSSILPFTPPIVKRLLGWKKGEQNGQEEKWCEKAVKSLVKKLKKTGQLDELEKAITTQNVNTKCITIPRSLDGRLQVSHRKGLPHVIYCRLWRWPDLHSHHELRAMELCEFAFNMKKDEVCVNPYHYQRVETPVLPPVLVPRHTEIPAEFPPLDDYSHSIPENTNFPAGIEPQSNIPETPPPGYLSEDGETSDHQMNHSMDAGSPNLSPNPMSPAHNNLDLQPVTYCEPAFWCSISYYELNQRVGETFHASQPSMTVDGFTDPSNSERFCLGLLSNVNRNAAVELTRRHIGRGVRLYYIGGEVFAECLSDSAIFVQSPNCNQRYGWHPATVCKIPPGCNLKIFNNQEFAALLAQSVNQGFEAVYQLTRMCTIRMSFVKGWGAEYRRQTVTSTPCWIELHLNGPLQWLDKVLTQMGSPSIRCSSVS
An asterisk follows results filed as active; x = no result shown. Cut-off read from the data, not from the text of the source, unless noted: active = inhibition above about 30%; inactive = the rest.

SMILES | hDAT+cocaine | PostGolgi yeast | PostGolgi ctrl | TNAP act mid DEA | Cav3 T inh | Smad3 inh
COC(=O)c1ccccc1NC(=O)c1nc2nc(C)cc(C)n2n1 | -0.00492 | -5.0 | 9.6 | 0.9 | 0.641 | 10.7
N#Cc1cc2c(nc1SCc1cccnc1)CCCCC2 | 0.739 | 43.5* | 62.6* | 0.9 | -3.47 | 4.8
O=C(Nc1ccon1)C(Sc1ccccc1)c1ccccc1 (stereo not given) | -0.877 | 2.2 | 5.5 | 0.9 | -4.23* | 8.1
COc1ccc(N2C(=O)C3CCCN3C2c2ccccc2F)cc1 (stereo not given) | 0.548 | 4.0 | -0.3 | 0.9 | 0.263 | 4.6
CN(C)S(=O)(=O)N(CC(=O)Nc1ccccc1F)c1ccccc1 | -0.447 | x | x | x | -0.58 | x
Cc1cc(C)c2nc3s/c(=C/c4ccccc4)c(=O)n3c2c1 | -0.0639 | 0.6 | -0.6 | x | x | x
COc1c(C)cccc1C(=O)Nc1ccc(N2CCN(S(C)(=O)=O)CC2)cc1 | -7.94* | 1.2 | -3.9 | 0.9 | x | 6.4
CCc1ccc2oc(-c3cccc(NC(=O)c4cccnc4)c3)nc2c1 | 0.034 | 2.4 | 74.1* | 0.9 | 0.104 | -4.4
CCOC(=O)CSc1nc(NC#N)nc(N(CC)CC)n1 | -0.544 | 9.8 | 9.6 | 0.9 | 0.178 | 1.4
N#Cc1cc(C#N)c(N2CCN(c3cccc(Cl)n3)CC2)nc1N | 0.72 | 1.1 | 58.3* | x | -1.73 | x
CCCN(CCC)C(=O)CSc1nc2n[nH]c(C)c2c(=N)n1-c1ccc(OCC)cc1 | 0.0279 | -2.6 | 14.8 | 1.3 | -6.25* | x
CCSc1nnc(NC(=O)CSc2nnc(Cc3cccn3C)n2-c2ccc(C)cc2)s1 | 0.11 | -2.9 | 2.6 | 0.9 | -2.59 | 8.6
CCCCNC(=O)CCC(=O)Nc1ncc(-c2ccc(C)cc2)n1C | 1.72 | -4.9 | 9.0 | 0.9 | -0.287 | 4.8
CC(=O)n1cc(C2C(=O)CC(C)(C)CC2=O)c2ccccc21 | -0.697 | -2.2 | 1.5 | 0.9 | 0.43 | -16.7
Cc1ccc(NC(=O)CSc2nnc(-c3cccs3)n2Cc2ccco2)cc1 | 0.0806 | 12.9 | 8.4 | x | -1.36 | 15.0
C#CCn1c(S(=O)(=O)Cc2ccc(C)cc2)nc(-c2ccccc2)c1-c1ccccc1 | -1.12 | 2.3 | 7.9 | x | -7.79* | x
Cc1ccc(-c2nc(NC(=O)c3nn(C)cc3[N+](=O)[O-])sc2C)cc1 | 0.272 | 13.7 | 0.9 | x | -0.709 | x
CCCN(CCC)C(C(=O)Nc1cccc(OC)c1)c1ccccc1 (stereo not given) | -0.202 | 4.2 | 27.0 | 0.9 | x | 5.2
CCOc1cc(/C=N/O)cc(Br)c1OCC | -0.468 | x | x | x | -1.85 | -0.3
CC12CCC(C(=O)N(CC(O)CN3CCCCC3)C1=O)C2(C)C (stereo not given) | -0.295 | 5.8 | 3.1 | x | -0.327 | x
O=C(Cc1c(F)cccc1Cl)Nc1ccncc1 | -0.687 | 37.0* | 25.1 | 0.9 | 1.03 | 3.0
COCCCn1c(N)c(-c2nc3ccccc3n2C)c2nc3ccccc3nc21 | 0.873 | 10.2 | 73.2* | x | -2.22 | 21.2
CCC(C)(C)n1nnnc1C(c1ccc(O)c(OC)c1)N1CCN(c2nc3ccccc3s2)CC1 (stereo not given) | -0.616 | 2.6 | 7.7 | 0.9 | -2.56 | -14.7
O=C(c1ccccc1)N1CCN(S(=O)(=O)N2CCCCC2)CC1 | -0.213 | -6.3 | 44.1* | 1.1 | x | 3.6
c1ccc(-n2c(SCc3nc(-c4cccs4)no3)nnc2-c2ccco2)cc1 | 0.176 | -5.3 | 34.1* | 1 | -2.92 | 8.6
SMILES | hDAT+cocaine | PostGolgi yeast | PostGolgi ctrl | TNAP act mid DEA | Cav3 T inh | Smad3 inh
O=C(c1ccc2c(=O)n(C3CCCC3)c(=S)[nH]c2c1)N1CCc2ccccc21 | -0.834 | 66.5* | 99.0* | x | -4.58* | -4.7
COCCNC(=O)C(C#N)c1nc2ccccc2nc1N1CCCCCC1 (stereo not given) | x | 5.5 | 10.8 | 0.8 | x | x
COCCN1C(=O)c2ccccc2C(C(=O)NCC2CCCO2)C1c1c[nH]c2ccccc12 (stereo not given) | -0.501 | 3.3 | 11.5 | 0.9 | x | -3.8
Cc1ccccc1NC(=S)C1=C(O)c2sccc2N(C)S1(=O)=O | 0.526 | 0.8 | 4.4 | x | -0.038 | 10.9
CCOC(=O)c1c(-c2ccc(C)c(C)c2)csc1NC(=O)C1CC=CCC1C(=O)O (stereo not given) | x | -1.6 | 33.3* | x | x | x
CC(=O)NS(=O)(=O)c1ccc(NC(=S)NC(=O)C(C)C)cc1 | 0.36 | -0.1 | 35.9* | x | 0.631 | x
O=C(N/N=C/c1ccncc1)c1cc([N+](=O)[O-])cc([N+](=O)[O-])c1O | x | -9.3 | -9.4 | x | x | x
CC1CCCN(CCCNC(=O)C2CC(=O)N(c3ccc(F)c(Cl)c3)C2)C1 (stereo not given) | -0.736 | 2.3 | 1.8 | 0.9 | 0.114 | -11.3
COCCCNC(=O)CN(C1CCCCC1)S(=O)(=O)c1ccc(C)cc1 | 0.273 | 7.9 | 6.0 | 1.1 | 0.153 | 13.3
O=C(N/N=C/c1ccccc1F)c1csc2c1CCCC2 | -0.805 | -4.5 | 13.3 | x | 0.729 | x
COc1ccc(C(=O)Nc2sc3c(c2C(=O)NCc2ccco2)CCCC3)cc1OC | 1.44 | -2.4 | 13.9 | x | -1.15 | 1.4
CCOCCCNC(=O)c1cc(C)nn1-c1ccccc1 | -0.0204 | -5.5 | 5.1 | 1 | -0.805 | -1.6
CCCn1c2c(c(O)c(C(=O)Nc3ncccc3C)c1=O)CCCC2 | 1.2 | -2.1 | 43.4* | 1 | -1.82 | 8.7
O=C(NCc1ccco1)c1cc(-c2ccncc2)nc2ccccc12 | 1.54 | 14.1 | 9.5 | 0.9 | -5.77* | 9.9
Cc1cc(=O)[nH]c(N2CCc3ccccc3C2)n1 | -0.389 | 2.0 | 46.4* | x | 0.662 | 6.3
CC(C)COC(=O)C(C#N)c1nc2ccccc2nc1N1CCN(Cc2ccccc2)CC1 (stereo not given) | 0.76 | 1.1 | 18.5 | 0.8 | -3.96* | -2.3
C=C(C)Cn1c(SCCN2CCOCC2)nc2c1c(=O)[nH]c(=O)n2C | 0.742 | x | x | x | -0.0668 | 0.1
CC(C)OC(=O)c1nnn(-c2nonc2N)c1CN1CCc2ccccc2C1 | -1.36 | 1.2 | 47.2* | 0.9 | -1.86 | -4.9
CCN1C(=O)c2ccccc2S(=O)c2ccc(C(=O)N3CCCCCC3)cc21 (stereo not given) | x | -9.0 | 4.2 | 1 | x | -7.5
O=C(COc1ccccc1)NC(Cc1c[nH]c2ccccc12)C(=O)O (stereo not given) | -1.21 | 9.8 | 26.4 | 1 | 0.585 | 3.7
Cc1ccccc1CSc1nc2c(c(=O)[nH]1)CCCC2 | x | 19.6 | 15.1 | x | x | -7.2
CC(=O)Nc1ccc(S(=O)(=O)N2CCCc3ccccc32)cc1 | 0.00963 | 5.0 | 4.9 | 0.8 | -0.915 | -2.8
Cc1occc1C(=O)Nc1cccc(C(=O)NCc2ccccc2)c1 | 0.851 | -1.8 | 22.0 | 0.9 | -3.8* | -4.7
N=c1c2c(-c3ccccc3)c(-c3ccccc3)n(Cc3ccco3)c2ncn1CCO | 0.346 | x | x | x | -7.41* | 1.4
CCN(CC)S(=O)(=O)c1ccc(NC(=O)c2cccc3c2C(=O)N(CCOC)C3)cc1 | x | x | x | 0.9 | x | x

Assay outcomes: PubChem, several laboratories
